Inconclusive results are not listed. A number with no mark means an inactive call. The call rests on the fitted dose curve; in most records, active means well fitted curve in the direction sought with a large enough effect in the signal ratio in the repeat runs (not every such curve was filed as active); inconclusive means weak or mixed curves, or a change in a side signal; inactive means no such curve, though single readings can be large or run the other way; the % refers to the signal ratio.
Assay: qHTS assay to identify small molecule agonists of the NFkB signaling pathway (AID 1159509)
Conditions: NFkB-bla ME-180 cells, beta-lactamase FRET ratio, 5 h; series mostly up to 61 µM; activation: at the top concentration
Source text: National Center for Advancing Translational Sciences [NCATS]
NIH Chemical Genomics Center [NCGC]
U.S. Environmental Protection Agency [EPA]
National Institutes of Environmental Health Sciences [NIEHS]
National Toxicology Program [NTP]
U.S. Food and Drug Administration [FDA]
Transcription factors and their stimulated target gene expression play pivotal roles across many cellular processes including responses to environmental stimuli. Proper regulation of associated pathways is critical to maintain cell health and function. Constitutive activation of transcription factor pathways has been implicated in tumors as it may block cellular functions such as apoptosis and lead to invasion and metastasis. One important transcription factor that stimulates gene expression in response to cytokines, UV radiation, and other stimuli is nuclear factor-kappa B (NFkB). To measure activation of the NFkB pathway, the CellSensor NFkB-bla ME-180 cell line (Life Technologies, Carlsbad, CA) that stably expresses beta-lactamase reporter gene under the regulation of a NF-kB response element was used. This assay allows measurement of the NFkB pathway activity induced by compounds in a ME-180 cell line. This system quantitates NF-kB activity using a FRET-based assay system where beta-lactamase expression disrupts FRET, allowing for fluorescent measurement of activity. This cell line has been used to screen the Tox21 10K compound library and to identify compounds that induce the NFkB pathway activity.
Tox21 Assay Protocol Summary:
NFkB-bla ME-180 cells were dispensed at 2,000 cells/6 uL of assay medium per well into black wall/clear-bottom 1536-well plates using a Multidrop Combi (ThermoFisher Scientific, Waltham, MA) dispenser. After the assay plates were incubated at 37 C and 5% CO2 for an overnight, 23 nL of compounds dissolved in DMSO, positive controls or DMSO only was transferred to the assay plate by a Pintool station (Kalypsys, San Diego, CA). The assay plates were incubated at 37 C and 5% CO2 for 5 hr. One uL of LiveBLAzer B/G FRET substrate (Life Technologies) was added using a Flying Reagent Dispenser (Aurora Discovery, San Diego, CA) and the plates were incubated at room temperature for 1.5 hr. Fluorescence intensity (405 nm excitation, 460 nm and 530 nm emissions) was measured using an Envision plate reader (PerkinElmer, Shelton, CT).
With `CCOC(=O)[C@H](CCc1ccccc1)N[C@@H](C)C(=O)N1C(=O)N(C)C[C@H]1C(=O)O` the “activation” value was -0.0801%. In the case of `O=C(/N=N/C(=O)OCc1ccccc1)OCc1ccccc1`, the “activation” value was 0.222%. With `C[C@H](N)[C@H](O)c1cccc(O)c1` the “activation” value was -0.472%. In the case of `Cc1cc(NC(=O)C2=C(O)c3ccccc3S(=O)(=O)N2C)no1`, the “activation” value was 0.477%. For `BrCCCCCBr`, the “activation” value was -0.528% [at 78.8 µM]. In the case of `c1ccc2nccnc2c1`, the “activation” value was -0.58% [at 78.8 µM]. For `CCCOC(=O)C(C)O` (stereo not given), the “activation” value was -0.389% [at 78.8 µM]. For `C[C@H](CCC(=O)O)[C@H]1CC[C@H]2[C@@H]3C(=O)C[C@@H]4CC(=O)CC[C@]4(C)[C@H]3CC(=O)[C@]12C`, the “activation” value was -0.516%. With `CCCCCCCCOS(=O)(=O)O` the “activation” value was -0.0148%. With `O=C(O)Cc1cn(-c2ccccc2)nc1-c1ccc(Cl)cc1` the “activation” value was 1.64%. In the case of `CN1C(C)(C)CCCC1(C)C`, the “activation” value was 0.118%. In the case of `COCCc1ccc(OCC2CO2)cc1` (stereo not given), the “activation” value was 0.174%. For `O=S(=O)(O)c1ccc2cc(O)c(S(=O)(=O)O)cc2c1`, the “activation” value was 1.18%. For `CC(=O)/C=C/C1C(C)=CCC(C)C1(C)C` (stereo not given), the “activation” value was -0.206%. For `CC(N)C(=O)OC(C)(C)Cc1ccc(Cl)cc1` (stereo not given), the “activation” value was -0.113%. In the case of `O=S(=O)(O)CCN1CCN(CCO)CC1`, the “activation” value was -0.823%. With `Cc1ccc2c(c1)OCC(=O)CO2` the “activation” value was -0.264%. Work on `COC(=O)C1CC(=O)C(C(=O)OC)CC1=O` (stereo not given) yielded an activation of 0.23% [at 6.95 µM]. With `CN1CCN(CC(=O)N2c3ccccc3C(=O)Nc3cccnc32)CC1` the activation was -0.0785% [at 6.95 µM]. With `COc1cc(NS(=O)(=O)c2ccc(N)cc2)nc(OC)n1` the “activation” value was 0.317%. For `Cc1cccc(C)c1OCC(C)N` (stereo not given), the “activation” value was -0.379%. With `CC(C)CC(=O)O` the “activation” value was 0.166%. In the case of `CCCCCCCCC(=O)Cl`, the “activation” value was 0.402% [at 78.8 µM]. In the case of `CC(C)(C)OC(=O)c1ccc(O)cc1`, the “activation” value was -0.389%. In the case of `CCC(C=O)CC`, the “activation” value was -0.59% [at 78.8 µM]. With `CCC(CC)CO` the “activation” value was 0.8%. With `CC(=O)c1ccc2c(c1)Cc1ccccc1-2` the “activation” value was 0.539%. For `O=C(O)c1cc(Br)c(O)c(Br)c1`, the “activation” value was 0.168%. With `CCN(CC)CC(=O)Nc1c(C)cccc1C` the “activation” value was 0.127%. In the case of `COc1cc(C(=S)N2CCOCC2)cc(OC)c1OC`, the “activation” value was 0%. In the case of `Oc1cn2c(n1)Nc1ccc(Cl)c(Cl)c1C2`, the “activation” value was 0.0067% [at 28.5 µM]. In the case of `O=C(O)c1ccc(Cl)cc1Cl`, the “activation” value was 0.221% [at 78.8 µM]. For `O=C1c2cccc3c2[C@H](CCC3)CN1[C@@H]1CN2CCC1CC2`, the “activation” value was 1.11%. In the case of `CC(C)(C)c1cc(CCC(=O)NN)cc(C(C)(C)C)c1O`, the “activation” value was -0.844%. With `Cc1cc(C(C)(C)C)c(O)c(C)c1CC1=NCCN1` the “activation” value was -0.957%. With `O=C(CS(=O)Cc1ccco1)NC/C=C\COc1cc(CN2CCCCC2)ccn1` (stereo not given) the “activation” value was -0.29%. In the case of `C[C@@H]1O[C@@H](O[C@@H]2[C@@H](O)[C@H](OCCc3ccc(O)c(O)c3)O[C@H](CO[C@@H]3O[C@H](CO)[C@@H](O)[C@H](O)[C@H]3O)[C@H]2OC(=O)/C=C/c2ccc(O)c(O)c2)[C@H](O)[C@H](O)[C@H]1O`, the “activation” value was 0.0557%. For `O=C(CCNNC(=O)c1ccncc1)NCc1ccccc1`, the “activation” value was 0.0141%. For `O=C(NCC(O)CO)c1c(I)c(C(=O)NCC(O)CO)c(I)c(N(CCO)C(=O)CO)c1I` (stereo not given), the “activation” value was 0.887%. For `C=CC(OCC)OCC`, the “activation” value was -0.0656%.

From PubChem BioAssay (Tox21)
On the % scale 0 is the no-effect control and ±100 the full control effect.
